This note sets out measurements from ChEMBL document CHEMBL3988442, “University of Dundee, Small-Polar-MMV Screening Library” (2021).

For some of these results: Entries with a potency or affinity are not part of this list.

Holding throughout (design): scale not given: direction of the effect not stated beside the values
Assay [1] addresses Protein translocase subunit SecA (Escherichia coli (strain K12)) (UniProt P10408). Kind of assay: Assay to Identify E. coli SecA ATPase Inhibitors. The note with it: 30 µM. In kind it is functional.
The target in assay [2] is T1, Ubiquitin-activating enzyme e1, putative (Leishmania donovani (strain BPK282A1)) (UniProt E9BSI1).
T1 sequence (whole entry): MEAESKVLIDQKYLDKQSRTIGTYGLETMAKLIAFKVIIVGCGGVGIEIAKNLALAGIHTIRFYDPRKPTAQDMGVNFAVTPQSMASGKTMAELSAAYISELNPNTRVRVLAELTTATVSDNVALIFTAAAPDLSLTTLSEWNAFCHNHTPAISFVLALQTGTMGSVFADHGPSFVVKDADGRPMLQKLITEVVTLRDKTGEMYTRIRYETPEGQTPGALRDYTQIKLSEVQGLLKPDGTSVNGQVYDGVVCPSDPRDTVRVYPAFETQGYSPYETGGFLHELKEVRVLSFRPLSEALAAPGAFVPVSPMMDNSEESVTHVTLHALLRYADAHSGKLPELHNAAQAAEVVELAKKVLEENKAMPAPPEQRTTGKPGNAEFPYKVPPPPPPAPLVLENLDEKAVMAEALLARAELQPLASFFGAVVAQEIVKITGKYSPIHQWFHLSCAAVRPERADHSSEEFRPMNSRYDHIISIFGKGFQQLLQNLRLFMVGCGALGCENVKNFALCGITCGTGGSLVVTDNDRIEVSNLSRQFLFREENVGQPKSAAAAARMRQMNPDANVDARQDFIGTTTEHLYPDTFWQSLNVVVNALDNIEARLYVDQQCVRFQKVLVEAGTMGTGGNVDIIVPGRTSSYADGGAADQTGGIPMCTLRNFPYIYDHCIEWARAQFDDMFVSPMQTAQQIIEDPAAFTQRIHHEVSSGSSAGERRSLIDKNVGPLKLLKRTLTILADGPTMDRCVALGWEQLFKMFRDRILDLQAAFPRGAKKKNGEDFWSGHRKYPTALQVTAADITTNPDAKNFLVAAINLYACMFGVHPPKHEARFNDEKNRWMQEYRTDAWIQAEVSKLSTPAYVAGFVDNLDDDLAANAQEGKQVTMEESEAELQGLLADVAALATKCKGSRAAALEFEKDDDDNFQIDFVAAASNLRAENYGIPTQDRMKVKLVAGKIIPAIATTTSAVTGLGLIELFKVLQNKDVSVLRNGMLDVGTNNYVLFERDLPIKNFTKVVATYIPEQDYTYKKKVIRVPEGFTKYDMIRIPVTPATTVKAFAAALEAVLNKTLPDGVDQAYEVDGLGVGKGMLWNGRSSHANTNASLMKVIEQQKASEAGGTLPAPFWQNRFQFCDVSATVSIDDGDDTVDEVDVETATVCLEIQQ
The experiment in a line: Leishmania donovani Ubiquitin Activating Enzyme (LdE1). The note with it: 30 µM. Type of assay: functional.

The target of assay [3] is AMP-activated protein kinase, AMPK (Homo sapiens) (UniProt P54646+O43741+P54619+Q9UGJ0+Q9Y478+Q13131+Q9UGI9). The experiment in a line: AMP-dependent Kinase enzyme assay. An in vitro enzyme assay that detects ADP turnover that is directly proportional to AMPK activity. This uses naive AMPK that is activated during the assay with MK-8722. In kind it is functional. To be noted: 30 µM.

Assay [4] addresses Sialic acid-binding Ig-like lectin 9 (Homo sapiens) (UniProt Q9Y336). The experiment in a line: Hs-Siglec9 ALPHAscreen SOP 20170721. To be noted: 10 µM. For orientation: Bead proximity is the source of the signal in Alpha formats.
For another assay, the system named is Trypanosoma cruzi. The experiment in a line: Trypanosoma cruzi phosphomannomutase and mannose-1-phosphate guanylyltransferase assay. The note with it: 10 µM. In kind it is functional.
For assay [5], the target named is T2, Arginase-2, mitochondrial (Homo sapiens) (UniProt P78540).
T2 sequence (whole entry): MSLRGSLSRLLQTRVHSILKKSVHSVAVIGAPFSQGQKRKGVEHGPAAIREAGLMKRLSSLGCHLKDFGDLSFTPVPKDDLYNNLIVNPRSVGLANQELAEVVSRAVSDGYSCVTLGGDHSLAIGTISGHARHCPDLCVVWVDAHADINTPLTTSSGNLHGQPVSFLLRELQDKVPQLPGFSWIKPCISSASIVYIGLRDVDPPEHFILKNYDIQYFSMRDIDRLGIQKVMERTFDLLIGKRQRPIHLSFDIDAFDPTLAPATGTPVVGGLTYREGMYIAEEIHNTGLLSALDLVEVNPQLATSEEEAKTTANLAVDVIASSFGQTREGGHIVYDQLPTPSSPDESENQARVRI
Kind of assay: in vitro enzyme assay to detect the production of urea directly proportional to the activity of Arginase II. Note: in the data most compounds retested in dose-response had high values. In kind it is functional. To be noted: 33.3 µM.

In assay [6] the target is T3, Proteasome subunit beta (Trypanosoma cruzi) (UniProt O96673).
T3 sequence (whole entry): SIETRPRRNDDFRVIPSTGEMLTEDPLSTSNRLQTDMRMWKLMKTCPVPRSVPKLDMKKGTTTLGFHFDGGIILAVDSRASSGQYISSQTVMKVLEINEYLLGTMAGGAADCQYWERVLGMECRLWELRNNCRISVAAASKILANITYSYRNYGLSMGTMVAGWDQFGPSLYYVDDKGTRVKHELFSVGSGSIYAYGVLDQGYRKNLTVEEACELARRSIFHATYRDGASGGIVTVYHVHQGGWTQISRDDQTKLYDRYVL
The experiment in a line: Trypanosoma cruzi proteasome chymotrypsin-like activity (TcProtChymo) assay. Note: in the data most compounds retested in dose-response had high values. In kind it is functional. To be noted: 9.37 µM.

For another assay, the species on record is Homo sapiens. Kind of assay: To identify inhibition of the IFN signalling (Jak-Stat) pathway via expression of an eGFP reporter gene under the control of an IFN-stimulated response element (ISRE) containing MxA promoter. In kind it is functional. To be noted: 30 µM. For orientation: In a reporter assay the amount or activity of a reporter protein is the signal.

In assay [7] the target is T4, Tyrosyl-tRNA synthetase, putative (Trypanosoma cruzi (strain CL Brener)) (UniProt Q4DSP6).
T4 sequence (whole entry): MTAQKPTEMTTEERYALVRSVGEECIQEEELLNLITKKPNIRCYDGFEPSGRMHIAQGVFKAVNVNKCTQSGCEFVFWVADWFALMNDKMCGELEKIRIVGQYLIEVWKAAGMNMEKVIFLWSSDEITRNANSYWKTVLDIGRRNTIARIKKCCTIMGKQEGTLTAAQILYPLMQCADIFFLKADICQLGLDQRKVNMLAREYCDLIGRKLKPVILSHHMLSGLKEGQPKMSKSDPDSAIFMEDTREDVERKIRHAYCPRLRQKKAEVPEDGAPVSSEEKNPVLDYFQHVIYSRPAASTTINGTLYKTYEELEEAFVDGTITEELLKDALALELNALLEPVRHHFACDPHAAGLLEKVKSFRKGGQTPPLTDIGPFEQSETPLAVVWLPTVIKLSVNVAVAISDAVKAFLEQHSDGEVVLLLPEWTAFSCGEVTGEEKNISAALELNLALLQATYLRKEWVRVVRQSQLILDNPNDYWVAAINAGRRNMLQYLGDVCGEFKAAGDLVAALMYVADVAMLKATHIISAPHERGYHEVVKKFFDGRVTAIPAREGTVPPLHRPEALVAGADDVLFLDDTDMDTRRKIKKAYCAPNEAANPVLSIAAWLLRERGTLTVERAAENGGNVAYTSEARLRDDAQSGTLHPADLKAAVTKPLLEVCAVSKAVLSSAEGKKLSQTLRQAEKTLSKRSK
The experiment in a line: Trypanosoma cruzi tyrosyl tRNA synthetase (TcYRS) _High Tyrosine SOP. Note: in the data most compounds retested in dose-response had high values. Type of assay: functional. To be noted: 30 µM.

In assay [8] the target is T4, Tyrosyl-tRNA synthetase, putative (Trypanosoma cruzi (strain CL Brener)). Kind of assay: Trypanosoma cruzi tyrosyl tRNA synthetase (TcYRS) SOP. Type of assay: functional. To be noted: 30 µM.
The target of assay [9] is Chromo domain-containing protein 1 (Saccharomyces cerevisiae (strain ATCC 204508 / S288c) (Baker's yeast)) (UniProt P32657). The experiment in a line: ScCHD-1 Enzyme Inhibition Assay. Note: in the data most compounds retested in dose-response had high values. In kind it is functional. To be noted: 30 µM.
Chain of Chromo domain-containing protein 1 (Saccharomyces cerevisiae (strain ATCC 204508 / S288c) (Baker's yeast)) (P32657 whole entry, the tested form may be a part): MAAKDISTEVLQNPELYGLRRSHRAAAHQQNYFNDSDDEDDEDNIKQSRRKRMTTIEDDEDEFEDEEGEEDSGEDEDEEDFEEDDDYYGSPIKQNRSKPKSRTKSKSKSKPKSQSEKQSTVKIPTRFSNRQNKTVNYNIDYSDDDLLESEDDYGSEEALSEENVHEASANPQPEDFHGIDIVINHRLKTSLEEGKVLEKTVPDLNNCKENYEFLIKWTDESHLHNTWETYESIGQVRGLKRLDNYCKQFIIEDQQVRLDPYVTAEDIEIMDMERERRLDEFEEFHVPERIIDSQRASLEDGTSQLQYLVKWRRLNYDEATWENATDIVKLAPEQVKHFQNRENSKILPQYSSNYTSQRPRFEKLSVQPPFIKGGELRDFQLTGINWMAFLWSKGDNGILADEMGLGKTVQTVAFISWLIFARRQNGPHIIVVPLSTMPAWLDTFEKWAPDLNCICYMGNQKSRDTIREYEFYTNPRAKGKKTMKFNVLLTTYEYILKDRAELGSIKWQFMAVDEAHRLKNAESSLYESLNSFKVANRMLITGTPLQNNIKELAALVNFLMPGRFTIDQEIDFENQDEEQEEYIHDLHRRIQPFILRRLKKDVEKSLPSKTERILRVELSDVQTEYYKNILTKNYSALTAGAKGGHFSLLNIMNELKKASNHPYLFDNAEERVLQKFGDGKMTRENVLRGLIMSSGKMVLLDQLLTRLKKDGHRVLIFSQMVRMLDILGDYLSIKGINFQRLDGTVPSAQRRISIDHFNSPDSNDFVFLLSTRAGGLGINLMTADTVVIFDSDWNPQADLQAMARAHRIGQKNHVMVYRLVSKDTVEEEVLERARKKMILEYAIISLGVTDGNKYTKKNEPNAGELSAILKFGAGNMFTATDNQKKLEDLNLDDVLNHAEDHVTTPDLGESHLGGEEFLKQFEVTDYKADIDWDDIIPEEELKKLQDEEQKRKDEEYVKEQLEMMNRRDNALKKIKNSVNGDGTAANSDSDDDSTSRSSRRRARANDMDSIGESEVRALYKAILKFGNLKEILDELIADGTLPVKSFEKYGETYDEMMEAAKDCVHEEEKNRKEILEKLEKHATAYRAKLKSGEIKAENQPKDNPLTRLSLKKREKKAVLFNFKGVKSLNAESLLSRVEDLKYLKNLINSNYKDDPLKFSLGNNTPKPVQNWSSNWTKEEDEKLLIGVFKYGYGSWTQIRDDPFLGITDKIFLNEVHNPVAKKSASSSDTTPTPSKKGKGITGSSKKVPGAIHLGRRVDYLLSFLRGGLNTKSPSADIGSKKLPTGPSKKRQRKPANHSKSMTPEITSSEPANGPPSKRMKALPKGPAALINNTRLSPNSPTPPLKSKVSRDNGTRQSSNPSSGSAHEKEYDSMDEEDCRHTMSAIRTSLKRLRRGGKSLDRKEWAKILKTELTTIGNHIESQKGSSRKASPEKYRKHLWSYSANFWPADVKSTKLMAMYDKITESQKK

Chain of Protein translocase subunit SecA (Escherichia coli (strain K12)) (P10408 whole entry): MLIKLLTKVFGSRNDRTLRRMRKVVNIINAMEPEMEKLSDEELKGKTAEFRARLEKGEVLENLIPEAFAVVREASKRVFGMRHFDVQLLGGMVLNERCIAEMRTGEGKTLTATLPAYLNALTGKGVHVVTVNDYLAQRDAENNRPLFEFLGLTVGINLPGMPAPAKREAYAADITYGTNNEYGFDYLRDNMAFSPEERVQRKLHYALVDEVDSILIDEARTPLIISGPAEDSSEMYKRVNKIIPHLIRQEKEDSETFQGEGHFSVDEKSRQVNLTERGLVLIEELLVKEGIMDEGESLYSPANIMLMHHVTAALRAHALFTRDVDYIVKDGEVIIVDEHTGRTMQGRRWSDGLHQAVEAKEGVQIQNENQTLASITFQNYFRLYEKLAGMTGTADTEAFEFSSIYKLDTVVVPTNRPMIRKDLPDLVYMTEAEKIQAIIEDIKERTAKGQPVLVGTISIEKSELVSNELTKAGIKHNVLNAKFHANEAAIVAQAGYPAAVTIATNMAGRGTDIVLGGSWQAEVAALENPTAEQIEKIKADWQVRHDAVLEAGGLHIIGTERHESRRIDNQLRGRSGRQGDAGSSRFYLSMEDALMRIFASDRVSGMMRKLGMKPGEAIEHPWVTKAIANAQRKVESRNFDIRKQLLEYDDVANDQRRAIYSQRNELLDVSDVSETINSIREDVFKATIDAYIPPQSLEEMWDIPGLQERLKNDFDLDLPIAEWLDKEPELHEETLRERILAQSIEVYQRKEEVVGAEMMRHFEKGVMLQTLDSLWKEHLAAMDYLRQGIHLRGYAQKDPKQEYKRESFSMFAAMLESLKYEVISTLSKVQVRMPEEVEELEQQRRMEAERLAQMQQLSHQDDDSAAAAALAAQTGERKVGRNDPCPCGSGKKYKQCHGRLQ
Chain of Sialic acid-binding Ig-like lectin 9 (Homo sapiens) (Q9Y336 whole entry): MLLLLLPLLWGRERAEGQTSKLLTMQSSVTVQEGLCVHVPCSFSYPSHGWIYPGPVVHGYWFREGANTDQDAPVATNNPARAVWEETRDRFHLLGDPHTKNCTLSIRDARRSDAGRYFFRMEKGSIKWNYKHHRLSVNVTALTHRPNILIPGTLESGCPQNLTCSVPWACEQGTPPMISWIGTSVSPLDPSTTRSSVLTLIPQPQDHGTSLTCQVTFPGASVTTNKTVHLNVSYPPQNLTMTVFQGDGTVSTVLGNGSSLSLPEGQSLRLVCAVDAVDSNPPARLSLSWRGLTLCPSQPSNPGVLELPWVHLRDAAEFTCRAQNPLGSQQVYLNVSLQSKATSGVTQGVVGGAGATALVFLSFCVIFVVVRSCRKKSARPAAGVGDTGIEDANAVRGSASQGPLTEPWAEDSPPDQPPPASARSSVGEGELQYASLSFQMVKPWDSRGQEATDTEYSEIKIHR

With `Cn1nc(C(=O)NCc2ccccn2)c2c1CCS(=O)(=O)C2`, the Percent Effect is -2.26% in [1]; 6.67% in assay [2]; 15% in [3]; 1.25% in assay [4]; -6.48% in the assay on Trypanosoma cruzi; -11.1% in assay [5]. Also, the Percent Effect in [6] is 16.3%; in the assay listed under Homo sapiens it was 11.6%; in [7] it was 6.35%; in assay [8], 12.8%; in [9], -9.63%.
With `CNc1cccc(C2CCCN(C(=O)c3ccncc3)C2)n1` (stereo unspecified), the Percent Effect in [1] is -4.49%; in [2] it was 6.76%; in [3], 12.2%; in assay [4], 0.305%; with Trypanosoma cruzi it was 4.74%; in assay [5], -0.232%. Moreover, the Percent Effect was 8.27% in [6]; -2.26% in the assay listed under Homo sapiens; 6.45% in assay [7]; 11.7% in assay [8]; -14.3% in [9].
In the case of `Cc1nn(C)cc1C(=O)Nc1cccc(CN2CCC(CO)CC2)c1`, the Percent Effect is -3.16% in assay [1]; 18.4% in assay [2]; -4.72% in assay [3]; -21.7% in assay [4]; 3.41% in the assay on Trypanosoma cruzi; 26% in assay [5]. Further, the Percent Effect in [6] is 8.53%; in the assay filed under Homo sapiens, 28.8%; in assay [7] it was 1.06%; in [8], 15.6%; in assay [9], -7.09%.
Take `CC1CCCCN1c1nc2c(c(=O)[nH]1)CCN(Cc1cccnc1)C2` (stereo unspecified): the Percent Effect is -3.13% in assay [1]; 12.2% in [2]; 6.19% in assay [3]; 3.8% in assay [4]; 0.79% in the assay on Trypanosoma cruzi; 2.09% in assay [5]. The Percent Effect in assay [6] is 9.36%; in the assay listed under Homo sapiens, 2.99%; in assay [7] it was 3.23%; in [8] it was 14.3%; in [9], -18.2%.
Consider `COc1cccc(C)c1C(=O)N1C[C@@H](CN(C)C)[C@@H](CO)C1`, for which the Percent Effect is -3.79% in assay [1]; 5.2% in assay [2]; -2.32% in assay [3]; 7.05% in assay [4]; 2.26% in the assay with Trypanosoma cruzi; -2.76% in [5]. In addition, the Percent Effect in [6] is 9.15%; in the assay listed under Homo sapiens, -12.3%; in [7] it was 6.45%; in [8], 11.1%; in [9] it was -0.303%.
Turning to `COC(=O)c1ccc(N2CCN(CCN3CCOCC3)C(C)C2)cc1` (stereo unspecified), the Percent Effect in assay [1] was -7.58%; in assay [2], 15.8%; in assay [3] it was -5.32%; in assay [4] it was 3.41%; in the assay with Trypanosoma cruzi it was -0.467%; in assay [5], -1.8%. For the same compound, the Percent Effect was 2.96% in assay [6]; -10.7% in the assay filed under Homo sapiens; 7.39% in assay [7]; 13.6% in assay [8]; -4.27% in [9].
For the compound `CCC(C)c1noc(C2CCN(C(=O)c3cccnc3)CC2)n1` (stereo unspecified), the Percent Effect in assay [1] is -3.05%; in assay [2], 7.79%; in assay [3] it was 0.731%; in assay [4], 6.36%; in the assay with Trypanosoma cruzi it was -0.0983%; in assay [5] it was -9.65%. In addition, the Percent Effect in assay [6] is 14.8%; in the assay filed under Homo sapiens, -14.3%; in [7] it was 5.38%; in assay [8], 11.1%; in assay [9], -2.94%.
As to `CC(=O)c1cn(CCC(=O)N[C@H](C(=O)O)C(C)C)c2ccccc12`, the Percent Effect is -1.16% in assay [1]; 12% in [2]; 3.61% in assay [3]; -0.198% in assay [4]; -2.95% with Trypanosoma cruzi; -9.68% in [5]. In addition, the Percent Effect in [6] is 11.7%; in the assay filed under Homo sapiens, 8.13%; in assay [7] it was 7.41%; in assay [8] it was 15.4%; in assay [9] it was -3.85%.
As to `O=S(=O)(Cc1ccccc1)NCC1CCN(c2cnccn2)CC1`, the Percent Effect in assay [1] is -2.03%; in [2] it was 10.4%; in assay [3], 5.37%; in assay [4], -3.08%; in the assay with Trypanosoma cruzi, -6.02%; in [5], -3.23%. For the same compound, the Percent Effect in assay [6] is 10.4%; in the assay filed under Homo sapiens, 9.96%; in assay [7], 3.17%; in [8], 6.41%; in assay [9], -7.97%.
As for `CC(C)OCCOCc1cccc(NC(=O)NCc2ccccn2)c1`, the Percent Effect in assay [1] was -5.4%; in assay [2], 10.4%; in assay [3] it was 0.256%; in assay [4], 12%; with Trypanosoma cruzi it was 6.79%; in assay [5], -24.8%. The Percent Effect in assay [6] was 19.3%; in the assay listed under Homo sapiens, -1.08%; in assay [7], 2.15%; in assay [8] it was 8.64%; in assay [9], -6.3%.
In the case of `O=C(CCc1ccsc1)NCC1CCN(c2ccccc2)C1` (stereo unspecified), the Percent Effect in assay [1] was 0.538%; in [2], -6.94%; in [3], -4.41%; in [4], -4.12%; in the assay on Trypanosoma cruzi it was -6.51%; in [5], 5.3%. Moreover, the Percent Effect was 18.4% in [6]; 9.93% in the assay listed under Homo sapiens; 6.32% in assay [7]; 7.69% in assay [8]; -1.39% in [9].
